About 8,800 targets were measured; listed, in parts, are those with a hit and a random draw of the rest. About 0.5% of all pairs of compound and target were hits.
The targets below were run with Cc1ncc(-c2ccnc(Nc3ccc(S(C)(=O)=O)cc3)n2)n1C(C)C (assay: log2 fold change, soluble protein after heating vs DMSO (PISA); higher = thermal stabilisation; K562 lysate, 10 uM; active = over 0.2 and 3.5 SD of the protein, either way, in both replicates (recomputed)).
Procedure, shortened: (§1)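 Log-two fold change in thermal stability relative to solvent controls is reported from duplicates. For each sample, crude K562 extract from dounce-homogenised pellets in PBS pH 7.4 with 1 mM MgCl2, at 1 mg/mL protein, was treated with 10 μM compound for 30 min. Aliquots heated for 3 min across 48°C-58°C were pooled, brought to 0.5% NP-40 at 4°C and cleared at 21,000xg for 90 min. The supernatant was quantified by TMTpro 16plex LC-MS/MS with channel sums equalised.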

Chain of UniProt P10646 (P10646 whole entry, looked up): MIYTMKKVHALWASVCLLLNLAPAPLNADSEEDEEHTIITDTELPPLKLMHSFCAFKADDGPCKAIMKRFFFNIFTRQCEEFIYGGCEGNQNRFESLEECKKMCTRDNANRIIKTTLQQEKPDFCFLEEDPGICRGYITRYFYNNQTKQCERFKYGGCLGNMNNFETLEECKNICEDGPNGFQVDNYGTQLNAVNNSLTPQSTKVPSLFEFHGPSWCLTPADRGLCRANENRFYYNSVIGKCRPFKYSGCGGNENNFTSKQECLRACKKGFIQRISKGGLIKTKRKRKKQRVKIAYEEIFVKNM
Chain of UniProt Q9H5L6 (Q9H5L6 whole entry, looked up): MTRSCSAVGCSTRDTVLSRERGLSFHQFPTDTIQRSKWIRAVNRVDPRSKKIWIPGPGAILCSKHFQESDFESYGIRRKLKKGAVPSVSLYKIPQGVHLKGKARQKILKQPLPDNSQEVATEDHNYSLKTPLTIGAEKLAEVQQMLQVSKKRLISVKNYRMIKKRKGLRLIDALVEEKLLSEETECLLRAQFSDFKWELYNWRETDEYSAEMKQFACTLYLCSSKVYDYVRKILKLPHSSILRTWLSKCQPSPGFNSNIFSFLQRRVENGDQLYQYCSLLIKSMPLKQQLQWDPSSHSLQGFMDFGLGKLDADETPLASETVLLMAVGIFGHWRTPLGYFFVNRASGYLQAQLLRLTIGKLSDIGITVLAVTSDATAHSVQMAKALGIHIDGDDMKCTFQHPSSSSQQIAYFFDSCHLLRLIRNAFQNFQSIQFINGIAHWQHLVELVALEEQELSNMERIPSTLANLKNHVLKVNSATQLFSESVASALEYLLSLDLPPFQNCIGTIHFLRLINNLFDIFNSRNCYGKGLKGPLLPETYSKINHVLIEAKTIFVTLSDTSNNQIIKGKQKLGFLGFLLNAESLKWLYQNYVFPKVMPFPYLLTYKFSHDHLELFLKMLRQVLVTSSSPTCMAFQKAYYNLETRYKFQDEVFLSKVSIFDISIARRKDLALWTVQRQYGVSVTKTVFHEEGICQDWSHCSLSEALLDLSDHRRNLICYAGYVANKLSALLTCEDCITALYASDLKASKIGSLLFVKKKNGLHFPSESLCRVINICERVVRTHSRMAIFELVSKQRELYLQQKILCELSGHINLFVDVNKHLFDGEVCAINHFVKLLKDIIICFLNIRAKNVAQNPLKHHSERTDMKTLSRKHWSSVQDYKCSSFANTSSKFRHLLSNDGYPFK
Chain of UniProt Q9NRX6 (Q9NRX6 whole entry, looked up): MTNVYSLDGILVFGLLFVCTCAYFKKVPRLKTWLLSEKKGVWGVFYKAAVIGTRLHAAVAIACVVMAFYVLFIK
Chain of UniProt P55851 (P55851 whole entry, looked up): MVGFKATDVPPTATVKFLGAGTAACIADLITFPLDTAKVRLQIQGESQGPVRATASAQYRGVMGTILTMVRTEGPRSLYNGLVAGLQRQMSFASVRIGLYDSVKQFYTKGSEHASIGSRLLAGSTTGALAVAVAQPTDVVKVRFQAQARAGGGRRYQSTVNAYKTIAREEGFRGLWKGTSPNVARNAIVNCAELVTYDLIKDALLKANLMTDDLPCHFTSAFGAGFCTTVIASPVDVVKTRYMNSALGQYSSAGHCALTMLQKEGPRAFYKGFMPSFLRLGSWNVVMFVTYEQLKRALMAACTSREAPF
Chain of UniProt Q8NDZ6 (Q8NDZ6 whole entry, looked up): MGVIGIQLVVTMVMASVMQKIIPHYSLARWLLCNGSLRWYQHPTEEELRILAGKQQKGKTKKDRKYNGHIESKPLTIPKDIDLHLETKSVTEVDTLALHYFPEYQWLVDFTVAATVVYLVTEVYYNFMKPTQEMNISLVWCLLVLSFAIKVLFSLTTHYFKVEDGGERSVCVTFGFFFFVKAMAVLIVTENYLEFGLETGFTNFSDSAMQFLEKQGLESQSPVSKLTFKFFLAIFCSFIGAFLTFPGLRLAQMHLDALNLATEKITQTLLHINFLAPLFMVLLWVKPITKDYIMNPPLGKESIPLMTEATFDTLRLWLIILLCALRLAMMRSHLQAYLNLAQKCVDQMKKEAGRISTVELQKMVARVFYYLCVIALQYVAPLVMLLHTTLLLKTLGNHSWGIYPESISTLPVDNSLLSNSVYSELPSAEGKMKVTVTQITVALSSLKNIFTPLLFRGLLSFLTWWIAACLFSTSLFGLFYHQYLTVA
Chain of UniProt Q01664 (Q01664 whole entry, looked up): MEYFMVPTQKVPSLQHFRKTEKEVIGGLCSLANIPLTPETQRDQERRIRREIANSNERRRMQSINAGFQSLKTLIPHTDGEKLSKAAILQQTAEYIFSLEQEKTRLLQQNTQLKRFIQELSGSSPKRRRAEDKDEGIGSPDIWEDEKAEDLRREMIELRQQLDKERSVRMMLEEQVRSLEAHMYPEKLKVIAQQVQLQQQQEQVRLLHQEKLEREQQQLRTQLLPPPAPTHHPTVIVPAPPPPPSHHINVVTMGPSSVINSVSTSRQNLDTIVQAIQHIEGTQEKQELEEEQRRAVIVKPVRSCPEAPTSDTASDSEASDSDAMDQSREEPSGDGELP
Chain of UniProt Q96BZ9 (Q96BZ9 whole entry, looked up): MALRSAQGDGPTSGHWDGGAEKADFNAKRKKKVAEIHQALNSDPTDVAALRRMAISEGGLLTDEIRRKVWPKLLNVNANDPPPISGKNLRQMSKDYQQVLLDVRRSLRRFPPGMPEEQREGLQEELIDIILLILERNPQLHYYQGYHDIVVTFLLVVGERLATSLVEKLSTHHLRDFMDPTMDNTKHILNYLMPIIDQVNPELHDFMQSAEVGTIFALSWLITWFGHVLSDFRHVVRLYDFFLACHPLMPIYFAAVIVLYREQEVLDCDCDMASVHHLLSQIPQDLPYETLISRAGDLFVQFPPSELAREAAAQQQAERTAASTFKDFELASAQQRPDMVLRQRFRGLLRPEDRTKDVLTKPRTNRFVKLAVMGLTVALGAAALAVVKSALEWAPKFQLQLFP
Chain of UniProt Q6P9G4 (Q6P9G4 whole entry, looked up): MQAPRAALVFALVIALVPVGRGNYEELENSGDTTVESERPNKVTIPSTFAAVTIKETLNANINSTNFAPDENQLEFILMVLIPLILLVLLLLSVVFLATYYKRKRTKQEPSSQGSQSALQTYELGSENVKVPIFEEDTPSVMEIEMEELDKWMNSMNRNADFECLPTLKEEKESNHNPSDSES
Chain of UniProt Q8TDI8 (Q8TDI8 whole entry, looked up): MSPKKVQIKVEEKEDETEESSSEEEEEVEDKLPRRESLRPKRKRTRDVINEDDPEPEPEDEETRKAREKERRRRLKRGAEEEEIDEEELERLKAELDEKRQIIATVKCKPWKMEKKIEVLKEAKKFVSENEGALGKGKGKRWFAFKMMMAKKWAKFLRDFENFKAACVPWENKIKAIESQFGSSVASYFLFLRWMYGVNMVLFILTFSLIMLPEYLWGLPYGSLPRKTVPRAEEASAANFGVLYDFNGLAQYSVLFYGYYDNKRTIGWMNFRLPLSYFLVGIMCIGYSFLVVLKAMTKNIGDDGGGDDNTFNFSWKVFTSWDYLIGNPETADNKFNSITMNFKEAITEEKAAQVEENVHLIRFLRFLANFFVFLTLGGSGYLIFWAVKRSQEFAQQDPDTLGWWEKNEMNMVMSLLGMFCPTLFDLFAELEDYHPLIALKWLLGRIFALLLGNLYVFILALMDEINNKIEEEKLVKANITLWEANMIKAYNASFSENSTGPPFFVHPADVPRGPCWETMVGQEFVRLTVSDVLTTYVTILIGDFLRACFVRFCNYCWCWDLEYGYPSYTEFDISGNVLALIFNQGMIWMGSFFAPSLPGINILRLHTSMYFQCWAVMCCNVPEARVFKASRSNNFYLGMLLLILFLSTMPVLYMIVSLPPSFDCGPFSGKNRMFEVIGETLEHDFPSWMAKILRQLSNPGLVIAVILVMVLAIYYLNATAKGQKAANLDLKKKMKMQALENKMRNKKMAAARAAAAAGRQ
Chain of UniProt Q9NPG3 (Q9NPG3 whole entry, looked up): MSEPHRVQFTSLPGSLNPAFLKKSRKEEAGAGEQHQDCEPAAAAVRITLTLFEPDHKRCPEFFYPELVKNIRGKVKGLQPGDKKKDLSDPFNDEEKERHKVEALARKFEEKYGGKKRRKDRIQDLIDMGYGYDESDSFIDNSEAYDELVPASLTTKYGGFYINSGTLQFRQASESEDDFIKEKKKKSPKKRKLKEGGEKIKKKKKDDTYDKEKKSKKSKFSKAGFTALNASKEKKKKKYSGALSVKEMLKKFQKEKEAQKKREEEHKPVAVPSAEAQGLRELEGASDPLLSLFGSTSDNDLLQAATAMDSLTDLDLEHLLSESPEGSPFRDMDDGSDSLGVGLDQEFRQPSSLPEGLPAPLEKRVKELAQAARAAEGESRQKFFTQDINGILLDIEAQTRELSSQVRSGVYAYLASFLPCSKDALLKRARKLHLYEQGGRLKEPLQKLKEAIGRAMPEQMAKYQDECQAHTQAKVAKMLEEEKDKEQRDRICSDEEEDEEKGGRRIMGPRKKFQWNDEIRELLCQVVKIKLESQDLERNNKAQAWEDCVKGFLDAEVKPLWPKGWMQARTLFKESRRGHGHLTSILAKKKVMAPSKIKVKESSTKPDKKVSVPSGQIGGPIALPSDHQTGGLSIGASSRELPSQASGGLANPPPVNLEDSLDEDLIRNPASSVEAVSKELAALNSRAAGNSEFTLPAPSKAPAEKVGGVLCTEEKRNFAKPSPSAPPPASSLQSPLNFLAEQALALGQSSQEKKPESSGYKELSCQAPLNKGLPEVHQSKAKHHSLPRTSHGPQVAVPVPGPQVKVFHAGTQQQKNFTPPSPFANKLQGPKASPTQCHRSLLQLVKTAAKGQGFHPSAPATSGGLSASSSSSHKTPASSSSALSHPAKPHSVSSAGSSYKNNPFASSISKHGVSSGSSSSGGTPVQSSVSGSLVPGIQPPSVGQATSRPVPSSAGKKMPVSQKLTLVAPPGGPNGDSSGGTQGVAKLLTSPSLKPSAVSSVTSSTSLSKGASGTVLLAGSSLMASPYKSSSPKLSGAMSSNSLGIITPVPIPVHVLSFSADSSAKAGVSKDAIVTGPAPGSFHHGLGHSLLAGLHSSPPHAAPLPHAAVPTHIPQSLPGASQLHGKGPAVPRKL
Chain of UniProt P62328 (P62328 whole entry, looked up): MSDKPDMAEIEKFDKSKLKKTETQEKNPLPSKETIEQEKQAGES

log2 fold change, inactive:
TEC (UniProt P42680) 0.019
UCP2 (UniProt P55851) -0.137
TMSB4X (UniProt P62328) 0.115
TFAP4 (UniProt Q01664) 0
TFPI (UniProt P10646) -0.035
TMC1 (UniProt Q8TDI8) -0.28
TMEM167B (UniProt Q9NRX6) 0.014
TUBB6 (UniProt K7ES63) -0.155
TPD52L2 isoform 3 (UniProt O43399) 0.008
UBAP2L isoform 1 (UniProt Q14157) 0.09
TMEM161B (UniProt Q8NDZ6) 0.053
UBAP2 (UniProt Q5JV08) 0.104
TUBB4A (UniProt M0QYM7) 0.039

The targets below were run with Cn1cc(-c2ccc3c(c2)CCN3C(=O)Cc2cccc(C(F)(F)F)c2)c2c(N)ncnc21 in the same assay as above.
Procedure, shortened: as §1

log2 fold change, inactive:
TNIK (UniProt C9J338) -0.043
TRPM4 (UniProt Q8TD43) -0.099
TMEM154 (UniProt Q6P9G4) 0.07
TCF20 (UniProt Q9UGU0) -0.057
UBXN10 (UniProt Q96LJ8) 0.008
THAP9 (UniProt Q9H5L6) -0.032
TLE3 (UniProt H0YL70) 0.05
TBC1D20 isoform 3 (UniProt Q96BZ9) -0.053
UCHL5 (UniProt Q5LJA9) -0.075
TNIK isoform 5 (UniProt Q9UKE5) 0.019
TFPT (UniProt P0C1Z6) 0.006
UBR4 isoform 4 (UniProt Q5T4S7) -0.158
TMPO isoform 2 (UniProt P42167) -0.072
TPM3 isoform 3 (UniProt P06753) 0.106
TGFBR1 isoform 2 (UniProt P36897) -0.03
UBN1 (UniProt Q9NPG3) 0.055

The targets below were run with Cn1cc(CNCC2CCN(c3ncc(C(=O)NO)cn3)CC2)c2ccccc21 [quisinostat] in the same assay as above.
Procedure, shortened: as §1

log2 fold change, active:
TMC1 (UniProt Q8TDI8) -0.552

log2 fold change, inactive:
TNIK (UniProt C9J338) -0.292
UCP2 (UniProt P55851) -0.022
TMSB4X (UniProt P62328) -0.024
TFPI isoform 2 (UniProt P10646) -0.087
TRPM4 (UniProt Q8TD43) -0.01
TFAP4 (UniProt Q01664) 0.006
TFPI (UniProt P10646) -0.088
TTLL12 (UniProt V9GY16) -0.436
TMEM167B (UniProt Q9NRX6) -0.016
TMEM154 (UniProt Q6P9G4) 0.103
TUBB6 (UniProt K7ES63) -0.267
TCF20 (UniProt Q9UGU0) 0.193
UBXN10 (UniProt Q96LJ8) -0.028
UBAP2, A0A0D9SFI5 0.151
THAP9 (UniProt Q9H5L6) -0.455
UBAP2L (UniProt F8W726) 0.11
TBC1D20 isoform 3 (UniProt Q96BZ9) -0.021
UCHL5 (UniProt Q5LJA9) -0.186
TNIK isoform 5 (UniProt Q9UKE5) -0.218
TCF3 isoform 2 (UniProt P15923) -0.05
UBAP2L isoform 1 (UniProt Q14157) 0.613
TPM3 isoform 3 (UniProt P06753) 0.112
TMEM161B (UniProt Q8NDZ6) -0.07
UBN1 (UniProt Q9NPG3) 0.114
TMEM177 (UniProt Q53S58) -0.018
TMEM132A isoform 2 (UniProt Q24JP5) -0.022
TENM4 (UniProt Q6N022) -0.13
TUBB4A (UniProt M0QYM7) -0.116

Reference: the supplement of paper PMC10849652
